Most compounds without a hit are left out; they make up all but 4.9% or so of the library.
SKKanGAS inh – S. pyogenes SKKanGAS growth inhibitors in kanamycin, primary screen, streptokinase expression inhibitor project, SKKanGAS strain, BacTiter-Glo luminescence; 6 h; inhibition, % at 7.5 µM; hit rate 1.3% among 300,000; AID 1662, 2009;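 active = mean replicate score, as percent of positive control median, at least 50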;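 note: strain carries kanamycin resistance gene driven by streptokinase promoter and grows in 40 µg/ml kanamycin; loss of luminescence reflects streptokinase promoter inhibition or plain growth inhibition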
NALP3 yeast inh – NALP3 inflammasome inhibitors in reconstituted yeast, primary screen, luminescence, uHTS; inhibition, % at 10 µM; hit rate 0.39% among 330,000; Yeast reconstituted NLRP3/ASC/caspase-1, beta-gal luminescence, 24 h;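 active = inhibition of 50% or more; inactive = inhibition below 50%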
TIM10 inh – growth inhibitors of isogenic TIM10 control yeast, primary screen, counter-screen for tim10-1 yeast inhibitor project, luminescence, uHTS. hit rate 1.4% among 330,000. AID 463195, 2010. inhibition, % at 10 µM. S. cerevisiae TIM10 strain growth, BacTiter-Glo luminescence, 24 h;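 active = inhibition of 40% or more at the single tested concentration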;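 note: wild-type TIM10 isogenic control strain grown at permissive 25 °C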
NALP1 yeast inh – NALP1 inflammasome inhibitors in reconstituted yeast, colorimetric, S. cerevisiae, triplicate retest; S. cerevisiae NALP1/ASC/caspase-1 growth, X-gal OD620, 72 h; hit rate 0.61% among 280,000; inhibition, % at 10 µM; AID 2071, 2009; in the data active = inhibition mostly above about 24%, no sharp cut-off; inactive = mostly below about 32%
tim10-1 inh – growth inhibitors of tim10-1 mutant yeast, primary screen, luminescence, uHTS | inhibition, % at 20 µM | S. cerevisiae tim10-1 ts strain growth, BacTiter-Glo, 24 h | hit rate 2.2% among 330,000;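 active = inhibition of at least 40%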;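 note: mutant grown at 25 °C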
tim23-1 inh – growth inhibitors of tim23-1 mutant yeast, primary screen, luminescence, uHTS | S. cerevisiae tim23-1 growth, BacTiter-Glo luminescence, 24 h | inhibition, % at 20 µM | hit rate 1.3% among 330,000 | AID 463212, 2010;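 active = growth inhibition of the mutant yeast at or above 50%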;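 note: temperature-sensitive mutant grown at 25 °C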
Each line names hits and unclear results; the compound was inactive in the other large screens.

CN=Cc1sc2ccccc2c1O	none
CC(C)[C@H](NC(=O)c1ccccc1)C(=O)OCC(=O)c1c(N)n(C)c(=O)n(C)c1=O	none (no result: SKKanGAS inh, NALP1 yeast inh)
CCN(CC)S(=O)(=O)c1cccc(NC(=O)Nc2cccc(C(F)(F)F)c2)c1	NALP1 yeast inh 36.7
O=C(/C=C/c1cccs1)NC(=S)Nc1ccc(S(=O)(=O)Nc2ccccc2C(F)(F)F)cc1	SKKanGAS inh 59.3
COCCCNS(=O)(=O)c1ccc(S(=O)(=O)N2CCCC2)cc1	NALP1 yeast inh 38
CCCCN(C(=O)C1CCCO1)c1c(N)n(CCC)c(=O)[nH]c1=O (stereo unspecified)	none (no result: SKKanGAS inh, NALP1 yeast inh)
Cc1ccc2nc(N(CCN(C)C)C(=O)c3ccc4c(c3)OCCO4)sc2c1	none
COc1ccc(C(C[N+](=O)[O-])C2(c3ccc(OC)c(OC)c3)C(=O)c3ccccc3C2=O)cc1 (stereo unspecified)	NALP1 yeast inh 104 (no result: NALP3 yeast inh, TIM10 inh, tim10-1 inh, tim23-1 inh)
CCCCN(C)C(=S)Nc1ccc(Oc2ccccc2)cc1	none
O=C(Nc1ccc(N2CCN(C(=O)c3ccco3)CC2)c(Cl)c1)c1c(F)c(F)c(F)c(F)c1F	SKKanGAS inh 50.1
COc1ccc(C=C2c3ccccc3C(=O)c3ccccc32)c(OC)c1	none
COc1ccc(CCNC(=O)c2cc(=O)c3cc(C)ccc3o2)cc1OC	none
COc1ccc(CNC(=O)C(=O)NCc2cccnc2)cc1	NALP1 yeast inh 27.9
O=C(N/N=C\c1c(O)ccc2ccccc12)c1ccc(O)cc1	SKKanGAS inh 107
O=C(OCc1ccccc1)/C(=C/c1ccc(Cl)cc1)NC(=O)c1ccccc1Cl	none
CCOC(=O)c1ccc(Nc2ncccc2[N+](=O)[O-])cc1	none
CC(=O)c1nc2ccccc2n1S(=O)(=O)c1ccc(C)cc1	NALP1 yeast inh 27.8
COc1ccc(C(=O)N2CCCC(Nc3ccc(F)cc3)C2)c(OC)c1 (stereo unspecified)	NALP1 yeast inh 30
OCC(O)C(O)C(O)C(O)c1nc2ccccc2[nH]1 (stereo unspecified)	NALP1 yeast inh 25
CC[C@]12c3[nH]c4cc(-c5ccco5)ccc4c3CCN1C(=O)[C@@H](CC(=O)NCc1ccc(OC)c(OC)c1)C[C@@H]2C(=O)N1CCN(C(=O)c2ccco2)CC1	none (no result: SKKanGAS inh, NALP3 yeast inh, NALP1 yeast inh)
CCOc1ccc(/C=N/NC(=S)NC2CC3C=CC2C3)cc1 (stereo unspecified)	SKKanGAS inh 64
N=C1S/C(=C\c2ccc(-c3cccc(Cl)c3)o2)C(=O)N1c1nccs1	SKKanGAS inh 131 (no result: NALP3 yeast inh, TIM10 inh, tim10-1 inh, tim23-1 inh)
Clc1ccc(-c2csc(=Nc3cccnc3)n2CCCn2ccnc2)cc1Cl	none
CNC(=S)N1CCN(c2c(F)cc3c(=O)c(C(=O)O)cn(C4CC4)c3c2OC)CC1C (stereo unspecified)	SKKanGAS inh 104
COc1cc(CCC(=O)OCC(=O)Nc2sccc2C(N)=O)cc(OC)c1OC	none (no result: SKKanGAS inh, NALP1 yeast inh)
CSc1nc2ccc(S(N)(=O)=O)cc2s1	none
O=Nc1c(O)c2ccccc2c2ccccc12	SKKanGAS inh 66.2 (no result: NALP3 yeast inh, TIM10 inh, NALP1 yeast inh, tim10-1 inh, tim23-1 inh)
CCS(=O)(=O)N1CCC(C(=O)NCc2cc(OC)ccc2OC)CC1	NALP1 yeast inh 41
COc1ccccc1C(=O)Nc1ccnn1C1CCN(Cc2ccccc2OCCO)CC1	none
COc1ccc(OC)c(CNC(=O)C2CCN(S(=O)(=O)N3CCC(C)CC3)CC2)c1	none
COc1ccccc1/C=N/n1cnnc1	none
Cc1cc(C)c(S(=O)(=O)N2CCN(C(=O)c3ccc4c(c3)OCO4)CC2)c(C)c1	none
COc1ccc(CCn2c(-c3ccc(Cl)cc3)n[nH]c2=S)cc1OC	NALP1 yeast inh 33
Cc1cc(C(=O)N/N=C/c2ccc([N+](=O)[O-])s2)n[nH]1	SKKanGAS inh 109
CC(C)Sc1nsc2nc(=O)c(/C=C3\C=Nc4ccccc43)c(N)n12	SKKanGAS inh 74
O=C(NC1=C(Nc2ccc(F)cc2)C(=O)c2ccccc2C1=O)c1ccc(Cl)cc1	SKKanGAS inh 51
CCn1c2ccccc2c2cc(/C=N/n3cnnc3)ccc21	none
Cc1nn(-c2ccccc2)nc1C(=O)c1c(C)[nH]n(-c2ccccc2)c1=O	SKKanGAS inh 61.4 (no result: NALP1 yeast inh)
Cc1[nH]n(-c2ccccc2)c(=O)c1/C=N/N(c1ccccc1)c1ccccc1	SKKanGAS inh 77.6
